The results in this text go back to PubChem BioAssay AID602143 (Vanderbilt Specialized Chemistry Center, 2011).

One may read the remaining activity as the signal under treatment as a percentage of the control signal.

Structures are written as SMILES. Several values for one entry are separate records, joined by “and”; a condition that tells them apart may be missing. Equal values may be shown once. A number with no mark means an inactive call. Activity calls are given as the source filed them. Cut-off read from the data, not from the text of the source: active = remaining activity below about 50%; inactive = the rest.

Chain of Phospholipase D2 (Homo sapiens) (O14939 whole entry, looked up): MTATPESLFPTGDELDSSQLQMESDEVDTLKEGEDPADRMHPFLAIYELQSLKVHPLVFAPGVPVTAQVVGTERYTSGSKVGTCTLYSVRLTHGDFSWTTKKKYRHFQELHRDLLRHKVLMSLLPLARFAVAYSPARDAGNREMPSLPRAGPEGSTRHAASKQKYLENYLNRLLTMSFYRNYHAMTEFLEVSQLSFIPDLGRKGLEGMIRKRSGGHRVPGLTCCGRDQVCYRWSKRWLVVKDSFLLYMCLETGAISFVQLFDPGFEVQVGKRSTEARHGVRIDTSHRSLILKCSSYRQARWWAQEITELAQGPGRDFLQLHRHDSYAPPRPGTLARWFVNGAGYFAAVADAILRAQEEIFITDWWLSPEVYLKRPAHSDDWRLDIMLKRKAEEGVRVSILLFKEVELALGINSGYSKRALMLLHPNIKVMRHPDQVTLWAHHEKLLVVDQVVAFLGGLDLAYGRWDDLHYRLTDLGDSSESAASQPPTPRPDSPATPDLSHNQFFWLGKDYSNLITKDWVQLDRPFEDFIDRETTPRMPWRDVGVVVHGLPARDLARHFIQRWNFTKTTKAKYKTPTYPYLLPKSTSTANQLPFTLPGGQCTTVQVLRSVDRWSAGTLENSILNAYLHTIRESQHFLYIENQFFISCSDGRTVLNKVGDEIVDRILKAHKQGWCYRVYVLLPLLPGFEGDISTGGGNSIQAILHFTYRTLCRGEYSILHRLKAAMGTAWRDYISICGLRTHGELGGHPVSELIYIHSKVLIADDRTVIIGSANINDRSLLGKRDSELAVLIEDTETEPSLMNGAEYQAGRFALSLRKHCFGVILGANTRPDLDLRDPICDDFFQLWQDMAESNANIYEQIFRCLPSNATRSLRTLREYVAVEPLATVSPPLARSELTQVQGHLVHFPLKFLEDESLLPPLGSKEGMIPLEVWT
Chain of Phospholipase D2 (Homo sapiens) (O14939 whole entry, looked up): as above

The assay has as its target Phospholipase D2 (Homo sapiens) (UniProt O14939). Kind of assay: PLD2 inhibitors in cells, cell-based, HEK293, single concentration (AID 602143).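 Note: tested at 200 nM.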 The following applies: HEK293 cellular PLD2 activity, percent of control; hits give low values.
Regarding `O=C(CCN1CCC2(CC1)C(=O)NCN2c1ccccc1)Nc1cnc2ccccc2c1`, the remaining activity was 104%.
Turning to `O=C(NCCN1CCC2(CC1)C(=O)NCN2c1ccccc1)c1ccncn1`, the remaining activity is 93.7%.
In the case of `O=C(NCCN1CCC2(CC1)C(=O)NCN2c1cccc(F)c1)c1ccc(Cl)cc1Cl`, the remaining activity was 92.4%.
`CCCCOc1ccc(C(=O)NCCN2CCC3(CC2)C(=O)NCN3c2cccc(F)c2)cc1`: the remaining activity was 95.2%.
In the case of `NC1(CN2CCC3(CC2)C(=O)NCN3c2ccccc2)CCCC1` (tested in a mixture with another compound) it was 74.2%; in that of `CCOC(=O)CCN1CCC2(CC1)C(=O)NCN2c1ccccc1`, 91.6%.
On to `O=C(NCCN1CCC2(CC1)C(=O)NCN2c1ccccc1)C(c1ccccc1)c1ccccc1`, for which the remaining activity is 74.8%.
In the case of `C[C@@H](CN1CCC2(CC1)C(=O)NCN2c1ccc(F)c(F)c1)NC(=O)c1ccc(Cl)cc1`, the remaining activity was 14.9% (active).
The result for `O=C1c2ccccc2C(=O)N1CCCN1CCC2(CC1)C(=O)NCN2c1ccccc1` reads 81%; that for `Cc1ccccc1C(=O)NCCN1CCC2(CC1)C(=O)NCN2c1cccc(F)c1`, 115%; that for `Nc1cccc(Cl)c1C(=O)NCCN1CCC2(CC1)C(=O)NCN2c1ccccc1`, 100%.
In the case of `O=C(c1cnc2ccccc2c1)N1CCC[C@@H]1CN1CCC2(CC1)C(=O)NCN2c1ccccc1` it was 106%; in that of `O=C(NCCN1CCC2(CC1)C(=O)NCN2c1cccc(Cl)c1)c1cnc2ccccc2c1`, 45.2% (active).
As for `O=C(c1ccc(F)c(F)c1)N1CCCC1CN1CCC(n2c(=O)[nH]c3ccccc32)CC1` (centres undefined), the remaining activity was 124% and 114%.
